Test results reported in PubChem BioAssay AID1117264 (The Scripps Research Institute Molecular Screening Center, 2014).
Screen size: about 89,000 compounds; about 440 (0.49%) were called active.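 The calls were made as follows: active = inhibition above the mean inhibition across all screened compounds plus 3 SD (cut at about 11% in these data); inactive = the rest.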 The full list was thinned out, with actives kept by preference.

The molecules below were run against RNA-editing ligase 1, mitochondrial (Trypanosoma brucei brucei) (UniProt P86926) (assay: TbREL1 RNA ligase inhibitors, primary screen, biochemical, FRET fluorescence (AID 1117264;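 also: 0% = plate median of test wells and 100% = NSC42067 control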)). Settings: TbREL1 RNA ligation, at 9.66 µM, active compounds read high.
Sequence of RNA-editing ligase 1, mitochondrial (Trypanosoma brucei brucei) (P86926 whole entry, looked up): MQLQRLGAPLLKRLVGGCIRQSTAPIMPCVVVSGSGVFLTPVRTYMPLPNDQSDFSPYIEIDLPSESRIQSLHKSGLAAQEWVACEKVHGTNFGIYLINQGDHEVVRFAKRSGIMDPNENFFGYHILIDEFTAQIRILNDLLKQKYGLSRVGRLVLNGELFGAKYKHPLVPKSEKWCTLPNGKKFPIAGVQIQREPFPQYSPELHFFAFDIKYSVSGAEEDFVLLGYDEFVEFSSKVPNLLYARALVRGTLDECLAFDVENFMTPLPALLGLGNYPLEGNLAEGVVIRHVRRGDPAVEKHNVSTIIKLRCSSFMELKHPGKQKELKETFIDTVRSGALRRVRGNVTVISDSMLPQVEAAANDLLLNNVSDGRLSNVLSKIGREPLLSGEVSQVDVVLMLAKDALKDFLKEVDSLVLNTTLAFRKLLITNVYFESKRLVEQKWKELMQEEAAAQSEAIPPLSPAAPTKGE
`O=C(NN=Cc1ccc([N+](=O)[O-])cc1)C1CC1` was tested, and the inhibition was -3.07% (inactive). In the case of `O=C(Nc1ccc2nccnc2c1)c1ccco1`, the inhibition is reported as -2.66% (inactive). For `COc1ccc(OC)c(NC(=O)c2cccc(S(=O)(=O)N3CCN(C(C)=O)CC3)c2)c1`, the inhibition was -0.85% (inactive). `COCc1c(N)c(C)nc(Cl)c1C#N` was tested, and the inhibition was 11.8% (active). In the case of `COc1cc(S(=O)(=O)N2CCN(C(=O)C3CC3)CC2)ccc1NC(C)=O`, the inhibition is reported as 4.21% (inactive). `Nc1ccc2nc3c(=O)[nH]c(=S)[nH]c3nc2c1` was tested, and the inhibition was 50.5% (active). In the case of `COc1ccc(N2CCC(CNC(=S)Nc3c(C)cccc3C)C2)cc1` (centres undefined), the inhibition is reported as -3.26% (inactive). `O=[N+]([O-])c1ccc2c(c1)C(O)n1nc(-c3ccccc3)nc1S2` (centres undefined) was tested, and the inhibition was 5.85% (inactive). In the case of `CC(C#N)OC(=O)c1cccnc1SCC(=O)Nc1ccc2c(c1)OCO2` (centres undefined), the inhibition is reported as -2.63% (inactive). In the case of `CC(C)(C)OC(=O)c1c(N)n(CCCN2CCCC2=O)c2nc3ccccc3nc12`, the inhibition is reported as -0.01% (inactive). `COc1cccc(NC(=O)CCNS(=O)(=O)c2ccc3c(c2)oc(=O)n3C)c1` was tested, and the inhibition was 3.31% (inactive). In the case of `O=C(CCCCCN1C(=O)C2C3C=CC(C3)C2C1=O)Nc1ccccn1` (centres undefined), the inhibition is reported as -1.93% (inactive). With `Cc1ccccc1NC(=O)Cn1cc(C(=O)C2CC2)c2ccccc21` the inhibition was 2.47% (inactive). For `CC(C)Cc1nnc(NC(=O)CN2C(=O)NC3(CCCCC3)C2=O)s1`, the inhibition was 4.69% (inactive). `Cc1cccc(N2CCN(C(c3ccccc3)c3nnnn3CC3CCCO3)CC2)c1C` (centres undefined) was tested, and the inhibition was -2.64% (inactive). With `Cc1ccc(NC(=O)CN(C)C(=O)COC(=O)C(C)(C)Oc2ccc(Cl)cc2)cc1` the inhibition was 1.09% (inactive). With `COc1ccccc1NC(=S)N1CCN(C(c2ccccc2)c2ccccc2)CC1` the inhibition was -6.34% (inactive). `COCCCn1c(SCC(=O)Nc2oc(C)c3c(C)n[nH]c(=O)c23)nc2sc3c(c2c1=O)CCC3` was tested, and the inhibition was -6.64% (inactive). In the case of `O=S1(=O)CC(N2CCN(CCO)CC2)CN1Cc1cn(Cc2cccc(Cl)c2)nn1` (centres undefined), the inhibition is reported as 0.87% (inactive). `Cc1cccc(Nc2nnc(SCC(=O)c3c(N)n(C4CC4)c(=O)[nH]c3=O)s2)c1C` was tested, and the inhibition was 1.72% (inactive). For `Cc1cccc(NC(=S)N2CCCC(c3nc4ccccc4[nH]3)C2)c1` (centres undefined), the inhibition was -6.41% (inactive). `COc1c(O)cc2oc(-c3ccc(O)c(O)c3)cc(=O)c2c1O` was tested, and the inhibition was 29.5% (active). In the case of `CCOC(=O)COc1cc(OCC(=O)OCC)c2c(=O)cc(-c3ccccc3)oc2c1`, the inhibition is reported as 2.07% (inactive). In the case of `Cc1ccc(C(=O)Cc2nnc(C)s2)cc1`, the inhibition is reported as -0.4% (inactive). `C=CCn1c(=S)[nH]c2scc(-c3ccco3)c2c1=O` was tested, and the inhibition was 20.5% (active). For `N/C(=N\OC(=O)Cc1ccc([N+](=O)[O-])cc1)c1ccccn1`, the inhibition was 5.64% (inactive). `Cc1c(Cl)cccc1NC(=O)NCCCN1CCCC1=O` was tested, and the inhibition was 5.26% (inactive). For `O=C(NC1CCCCC1)C1CCCN(S(=O)(=O)c2ccc(Br)s2)C1` (centres undefined), the inhibition was 1.07% (inactive). In the case of `C[C@H](NC(=O)c1[nH]cnc1C(=O)Nc1nccs1)c1ccccc1`, the inhibition is reported as 2.49% (inactive). For `COC(=O)C1=C(C)N(c2ccc(Br)cc2)C(=O)/C1=C\c1ccco1`, the inhibition was 4.92% (inactive). With `CC1CN(CC(=O)NC(C)c2ccccc2)CC(C)O1` (centres undefined) the inhibition was 1.72% (inactive). With `O=C1NC[C@H](Cc2ccc(O)cc2)N(C[C@H]2CCCN2C[C@H](Cc2ccccc2)N2C[C@H](Cc3ccccc3)N(CCc3ccccc3)C(=O)C2=O)C1=O` the inhibition was -1.45% (inactive). In the case of `CCC(C(=O)OC)n1cnc2scc(-c3ccc(C)cc3)c2c1=O` (centres undefined), the inhibition is reported as 2.37% (inactive). In the case of `O=C(NCc1ccccc1)[C@@H]1CSC2c3ccccc3C(=O)N21` (some centres undefined), the inhibition is reported as 18.5% (active). `CN1CCC(=NNC(=O)c2ccc(N(Cc3ccc(Cl)cc3)S(C)(=O)=O)cc2)CC1` was tested, and the inhibition was 0.47% (inactive). In the case of `O=C(NCc1ccccc1)C1CCN(C(=O)Cc2ccccc2)CC1`, the inhibition is reported as 0.8% (inactive). `COc1ccc(N(Cc2ccc(N(C)C)cc2)C(=O)c2ccc(S(C)(=O)=O)cc2)cc1` was tested, and the inhibition was -9.41% (inactive). In the case of `CCCOc1cccc(C(=O)Nc2ccccc2C(=O)N2CCN(C)CC2)c1`, the inhibition is reported as 0.64% (inactive). In the case of `C=CCNC(=S)NNC(=O)c1cc(Cl)ccc1OC`, the inhibition is reported as -1.18% (inactive). `COCC(=O)N(C)[C@H]1C[C@H]2c3cc(Oc4ccccc4C)ccc3CCN2C(=O)[C@H]1[C@H](C)O` was tested, and the inhibition was 1.02% (inactive). For `Cc1ccc2c(c1)nnc1nnc(SCC(=O)O)n12`, the inhibition was 1.61% (inactive). For `COc1cc(NC(=O)CCS(=O)(=O)c2ccc3c(c2)oc(=O)n3C)cc(OC)c1`, the inhibition was 12.5% (active). With `Cc1cc(C)cc(N(CC(=O)NC2CCCC2)C(=O)CCC(=O)Nc2cc(C)on2)c1` the inhibition was 0.2% (inactive). With `CCOC(=O)N1CCN(C(=O)c2ccccc2N(Cc2ccccc2)S(=O)(=O)c2ccc(OC)cc2)CC1` the inhibition was -1.48% (inactive). For `COc1ccc(-c2cc(-c3nnc(SCC(=O)Nc4cccc5ccccc45)n3N)[nH]n2)cc1`, the inhibition was -2.51% (inactive). In the case of `COCCN(Cc1ccccc1)C(=O)Cc1ccc(S(=O)(=O)N2CCOCC2)s1`, the inhibition is reported as -2.32% (inactive). For `Nc1ncnc2c1ncn2[C@@H]1O[C@H](C(=O)N[C@@H](CCc2ccccc2)C(=O)NCC(=O)N2CCOCC2)[C@@H](O)[C@H]1O`, the inhibition was -1.68% (inactive). For `Cc1cc(NS(=O)(=O)c2ccc(NC(=O)CSc3nnc(SCc4ccc(F)cc4)s3)cc2)nc(C)n1`, the inhibition was 1.56% (inactive). For `CC(=O)c1c(C)oc2ccc(NS(=O)(=O)c3ccc(C(=O)O)cc3)cc12`, the inhibition was 2.43% (inactive). `CCOC(=O)C1CCN(c2c(Nc3cc(C)cc(C)c3)c(=O)c2=O)CC1` was tested, and the inhibition was -4.56% (inactive). In the case of `CCCCn1nnnc1C(c1ccccc1)N1CCN(c2ccccc2OC)CC1` (centres undefined), the inhibition is reported as 0.09% (inactive). For `CSCCC(NC(=O)COc1ccccc1)C(=O)Nc1ccc(C)cc1` (centres undefined), the inhibition was -0.75% (inactive). For `Cc1ccccc1N1CCN(C(=O)c2cccnc2)CC1`, the inhibition was -0.77% (inactive). In the case of `O=C(O)c1ccc(S(=O)(=O)N2CCOCC2)o1`, the inhibition is reported as 0.79% (inactive). In the case of `COC(=O)CN1C(=O)[C@H]2[C@@H](/C=C/c3ccccc3)N3C(=O)CN(CC4CC4)C(=O)[C@@]3(Cc3ccccc3)[C@H]2C1=O`, the inhibition is reported as -1.86% (inactive). For `CC(C)(C)C1C/C(=C/c2ccco2)C(=O)/C(=C/c2ccco2)C1` (centres undefined), the inhibition was 32.6% (active). In the case of `Cc1c(S(=O)(=O)NC(C)c2ccccc2)c(=O)n(C)c(=O)n1C` (centres undefined), the inhibition is reported as 0.77% (inactive). With `CN(C)/C(=N\OC(=O)c1ccccc1)c1nonc1N` the inhibition was 0.81% (inactive). `Nc1c(Cl)cc(-c2csc(N3CCCC3c3nc4cc(Cl)c(Cl)cc4n3CCOCCO)n2)cc1Cl` (centres undefined) was tested, and the inhibition was -4.69% (inactive).
